# The whole screen tested about 340,000 compounds, of which about 3,400 (1%) were called active.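 How the source made its calls: active means inhibition above the mean over all tested compounds plus 3 SD (cut at about 4.2% in these data); inactive means the rest.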 Only a selection was taken, and actives are over-represented in it overall.
# Target: Nuclear receptor subfamily 0 group B member 1 (Homo sapiens) (UniProt P51843)
# Experiment: DAX1 (NR0B1) inhibitors, primary screen, cell-based, HEK293, Gal4-DAX1, luciferase luminescence (AID 504766);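 further: 0% = DAX1-transfected cells with DMSO and 100% = empty-vector control cells with DMSO; inhibition shows as a rise in luminescence from relieved DAX1 repression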
# Conditions: HEK293 Gal4-DAX1 luciferase reporter, at 6.75 µM, stronger effect = higher value
# Nuclear receptor subfamily 0 group B member 1 (Homo sapiens), sequence (P51843 207-470 limits assumed): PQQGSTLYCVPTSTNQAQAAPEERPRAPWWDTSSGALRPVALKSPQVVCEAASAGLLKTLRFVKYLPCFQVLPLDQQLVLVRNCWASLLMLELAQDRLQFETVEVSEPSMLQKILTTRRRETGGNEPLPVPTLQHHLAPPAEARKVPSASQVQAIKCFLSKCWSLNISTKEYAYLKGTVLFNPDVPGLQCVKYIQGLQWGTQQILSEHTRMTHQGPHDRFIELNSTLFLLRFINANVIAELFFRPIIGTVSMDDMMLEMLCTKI
row,Compound,inhibition
1,CN(C)C(CNC(=O)c1ccc(OCc2cn3ccccc3n2)cc1)c1ccco1 (stereo not drawn),0.93% (inactive)
2,C[C@@H]1CN([C@H](C)CO)C(=O)CCCn2cc(nn2)CO[C@H]1CN(C)S(C)(=O)=O,0.1% (inactive)
3,COC(=O)c1sccc1NC(=O)c1csc2c1CCCC2,4.39% (active)
4,COc1ccc(C(=O)NCC2CCCO2)cc1S(=O)(=O)NCc1ccc(Cl)cc1 (stereo not drawn),0% (inactive)
5,CCn1c(COc2ccccc2)nnc1SCC(=O)Nc1ccc2c(c1)OCCO2,-0.24% (inactive)
6,COCCCn1c(=O)/c(=C/c2ccccc2OC(C)C)s/c1=C(\C#N)C(=O)Nc1ccc(C(=O)O)cc1,1.28% (inactive)
7,O=C(CCc1ccc(S(=O)(=O)N2CCOCC2)cc1)NN=C1CCCCCCC1,0% (inactive)
8,COC(=O)C(Cc1c[nH]c2ccccc12)NC(=O)CCNC(=O)c1ccco1 (stereo not drawn),0.93% (inactive)
9,COc1ccc(NC(=O)NCc2ccc3c(c2)OCO3)c(OC)c1,0.03% (inactive)
10,CC1(c2cccc(Br)c2)NC(=O)N(CC(=O)NCCC2=CCCCC2)C1=O (stereo not drawn),1.45% (inactive)
11,COCCNc1ccc(-c2n[nH]c(=O)c3ccccc23)cc1[N+](=O)[O-],-1.07% (inactive)
12,FC(F)(F)c1ccnc(Oc2ccc(C3=NCCS3)cc2)c1,6.14% (active)
13,CC(C)C1CCN(C(=O)C2CCC(=O)N(C3CCCCCC3)C2)CC1 (stereo not drawn),1.56% (inactive)
14,CCOc1ccc(S(=O)(=O)NCCC(=O)NNC(=O)c2ccc(F)cc2)cc1,1.04% (inactive)
15,CC1=C(C)CC(C(=O)NC(C)CCc2ccccc2)C(C(=O)O)C1 (stereo not drawn),4.67% (active)
16,COC(=O)c1ccccc1N=NNc1ccc([N+](=O)[O-])cc1,2.03% (inactive)
17,O=C(c1cc(S(=O)(=O)N2CCOCC2)ccc1Cl)N1CCOCC1,0.61% (inactive)
18,O=C(CN1CCN(S(=O)(=O)c2cc(Cl)ccc2Cl)CC1)c1ccc(O)c(O)c1,0.26% (inactive)
19,Clc1ccccc1-c1cc(COc2ccc3ccccc3c2)no1,4.61% (active)
20,Cn1c2c(c(=O)n(C)c1=O)C(c1cccc(F)c1)C(C#N)=C(N)O2 (stereo not drawn),5.95% (active)
21,CCN(CC)C(=O)C1=C(C)N(Cc2ccccc2)C(=O)C(CC(=O)NC(c2ccccc2)c2ccccc2)C1 (stereo not drawn),-0.09% (inactive)
22,C[C@@H]1CN([C@H](C)CO)S(=O)(=O)c2ccc(C#C[C@@H](C)O)cc2O[C@@H]1CN(C)Cc1ccc(-c2ccccc2)cc1,-0.61% (inactive)

row,Compound,inhibition
1,COc1ccc(OCc2cc(C(=O)NCC3(C)COC3)no2)c(Cl)c1,0.65% (inactive)
2,COc1ccc(C2Nc3ccccc3C(=O)N2c2ccc(Cl)cc2)cc1Cn1cc([N+](=O)[O-])cn1 (stereo not drawn),4.6% (active)
3,CCCN(C(=O)CSc1nnc(N)s1)c1c(N)n(Cc2ccccc2)c(=O)[nH]c1=O,-2.02% (inactive)
4,FC(F)(F)c1cccc(Cc2noc(CN3CCC(N4CCCCC4)CC3)n2)c1,0.44% (inactive)
5,S=C(NN=Cc1ccccn1)Nc1ccccn1,-4.47% (inactive)
6,CCOc1cc(/C=N/NC(=O)c2ccncc2)cc(Br)c1O,-0.05% (inactive)
7,CC1C(=O)N(Cc2cn(CC3CCCCC3)nn2)CCS(=O)(=O)N1Cc1ccc(-c2cccc(N(C)C)c2)cc1 (stereo not drawn),0.14% (inactive)
8,O=[N+]([O-])c1ccc(C=NN=Cc2ccc([N+](=O)[O-])cc2)cc1,0.89% (inactive)
9,CC(C)(C)NC(=O)C(=O)NN=C1CCCCCCC1,6.84% (active)
10,COCCCN1C(=O)C(CC(=O)NCc2cccs2)CC(C(=O)N2CCOCC2)=C1C (stereo not drawn),1.28% (inactive)
11,CCN(CC)CCNc1ccc(Cl)cc1[N+](=O)[O-],0.15% (inactive)
12,Oc1ccc(-c2cccc(-c3ccc(O)cc3)c2)cc1,2.72% (inactive)
13,O=C(NN=Cc1ccc2c(c1)CCC2)c1ccccc1O,2.24% (inactive)
14,CCN1CCCC1CNC(=O)c1ccc2c(c1)NC(=O)/C(=C\c1ccccc1F)S2 (stereo not drawn),1.21% (inactive)
15,c1c2c(cc3sc(N4CCCCC4)nc13)OCCO2,-5.28% (inactive)
16,Cc1ccc([C@H]2C[C@H](O)[C@@H](n3cc(COC(=O)c4ccccc4)nn3)CN2CC2CCCCC2)cc1,2.07% (inactive)
17,Cc1nc(-c2nnc(SCC(=O)Nc3cc(C(F)(F)F)cc(C(F)(F)F)c3)n2C)cs1,6.44% (active)
18,COc1ccc(C(C(=O)NCC2CCCO2)N(C(=O)Cn2nnc3ccccc32)c2ccc(NC(C)=O)cc2)cc1OC (stereo not drawn),-0.65% (inactive)
19,Cc1ccc(Oc2nc3ccccc3n3c(C)nnc23)cc1,-0.82% (inactive)
20,C[C@@H]1CN([C@@H](C)CO)S(=O)(=O)c2ccc(-c3ccc(C(=O)N(C)C)cc3)cc2O[C@@H]1CN(C)Cc1ccccc1C(=O)O,3.37% (inactive)
21,CCn1c(CN2C(=O)CSc3ccccc32)n[nH]c1=S,7.22% (active)

# Source: PubChem BioAssay AID504766 (The Scripps Research Institute Molecular Screening Center, 2011)
